# Hits are enriched below; roughly 2.8% of the tested compounds scored in any of these assays.
# PAFAH2 FP inh = PAFAH2 (human) inhibition; AID 492956; recombinant PAFAH2, FP-rhodamine activity probe, fluorescence polarization; 340,000 compounds, 0.99% hits; inhibition, % at 3.39 µM;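 active means inhibition above the mean over all tested compounds plus 3 SD, cut at about 30% in these data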;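 further: inhibitors block probe labeling of enzyme so polarization drops; 0% = enzyme with DMSO and 100% = wells lacking PAFAH2 protein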
# DAGLB inhibitor = blocks human DAGLB lipase activity; Q8NCG7; HEK293T DAGLB membrane lysate, EnzChek fluorogenic substrate; inhibition, % at 5.17 µM; 340,000 compounds, 0.059% hits; in the data active means inhibition above about 34%;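 further: 0% = enzyme with vehicle and 100% = wells lacking enzyme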
# PAFAH1B2 FP inh = PAFAH1B2 (human) inhibition; P68402; recombinant PAFAH1B2, FP-rhodamine activity probe, fluorescence polarization; inhibition, % at 3.39 µM; 340,000 compounds, 1.2% hits;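 active means inhibition above the mean of all tested compounds plus 3 SD, cut at about 24% in these data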;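 further: 0% = enzyme with DMSO and 100% = wells lacking PAFAH1B2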
# pPAFAH FP inh = inhibitors of human plasma PAF acetylhydrolase (pPAFAH); Q13093; recombinant pPAFAH, FP-rhodamine probe fluorescence polarization; inhibition, % at 3.39 µM; 330,000 compounds, 1.5% hits; AID 463082;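 active means inhibition above the mean inhibition across the screen plus 3 SD, cut at about 25% in these data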;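 further: inhibitors block binding of the rhodamine activity-based probe so polarization drops; 0% = enzyme with DMSO and 100% = wells lacking pPAFAH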
# Target sequence (Q13093 whole entry, looked up): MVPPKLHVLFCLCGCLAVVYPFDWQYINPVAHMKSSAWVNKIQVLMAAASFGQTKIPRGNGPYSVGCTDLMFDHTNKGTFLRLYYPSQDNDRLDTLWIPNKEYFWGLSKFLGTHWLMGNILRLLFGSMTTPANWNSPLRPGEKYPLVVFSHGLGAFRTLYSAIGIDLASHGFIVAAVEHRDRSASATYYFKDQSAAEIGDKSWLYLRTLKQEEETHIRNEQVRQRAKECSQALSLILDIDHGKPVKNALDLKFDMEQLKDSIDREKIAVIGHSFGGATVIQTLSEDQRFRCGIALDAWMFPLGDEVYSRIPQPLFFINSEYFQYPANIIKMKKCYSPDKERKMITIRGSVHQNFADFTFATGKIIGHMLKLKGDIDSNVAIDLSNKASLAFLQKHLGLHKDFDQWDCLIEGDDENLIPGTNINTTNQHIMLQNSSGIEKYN
# PAFAH1B3 FP inh = PAFAH1B3 (human) inhibition | Q15102 | recombinant PAFAH1B3, FP-rhodamine probe, fluorescence polarization | inhibition, % at 3.39 µM | 340,000 compounds, 0.28% hits | AID 492972;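 active means inhibition above the screen-wide average of all tested compounds plus 3 SD, cut at about 25% in these data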;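 further: 0% = enzyme with DMSO only and 100% = wells lacking PAFAH1B3 protein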
# Target sequence (Q15102 whole entry, looked up): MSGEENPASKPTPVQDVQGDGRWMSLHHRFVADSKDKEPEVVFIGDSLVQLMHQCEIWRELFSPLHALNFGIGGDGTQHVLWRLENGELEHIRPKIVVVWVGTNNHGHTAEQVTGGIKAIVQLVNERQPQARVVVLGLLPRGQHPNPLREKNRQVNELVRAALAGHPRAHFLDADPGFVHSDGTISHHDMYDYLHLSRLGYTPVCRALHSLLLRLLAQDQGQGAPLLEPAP
# HTRA1 inhibitor = HTRA1 (human) protease inhibition | Q92743 | AID 504803 | 340,000 compounds, 0.5% hits | recombinant HTRA1, FP-rhodamine activity-based probe, fluorescence polarization | inhibition, % at 5.96 µM; in the data active means inhibition above about 36%;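 further: 0% = enzyme with DMSO and 100% = wells lacking enzyme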
# Active calls of the source: *; / = no result given.
SMILES,PAFAH2 FP inh,DAGLB inhibitor,PAFAH1B2 FP inh,pPAFAH FP inh,PAFAH1B3 FP inh,HTRA1 inhibitor
O=[N+]([O-])c1ccc(N2CCCC2)cc1N/N=C1\CN2CCC1CC2,2.4,4.7,2.8,8.1,1.9,1.1
CCCCN1C(=O)/C(=C\c2ccco2)C(=O)N(CCc2ccccc2)C1=O,9.1,29.3,-3.9,29.2*,-18.2,18.4
CC(C)CCOP(N)(=O)Oc1ccccc1 (configuration not stated),6.9,-1.9,10.3,-9.1,3.3,0.8
COCc1cc(OC(=O)N(C)C)nc(-c2ccccc2)n1,/,/,/,-0.3,/,/
C/C=C(\C)C(=O)OC1C(C)=C2C(C1OC(=O)CCCCC)C(C)(OC(C)=O)CC(OC(=O)CCC)C1(O)C2OC(=O)C1(C)O (configuration not stated),/,/,/,38.2*,/,/
CN(C)[C@@H]1C(=O)C(C(N)=O)=C(O)[C@@]2(O)C(=O)C3=C(O)c4c(O)cccc4[C@@](C)(O)[C@H]3C[C@@H]12,/,/,/,73.5*,/,/
COC(=O)C1=C(c2c(C)noc2C)C[C@@H]2CC[C@H]1N2C(=O)NCc1ccc(C(F)(F)F)cc1,0.9,2.2,24.2*,0.1,8.8,-3.5
C=CCN1CCC2(C)c3cc(O)ccc3CC1C2C (configuration not stated),-0.4,4.6,4.5,0.4,1.9,2.1
CN1C(=O)C(=Cc2ccc(N(C)C)c([N+](=O)[O-])c2)C(=O)N(C)C1=O,/,/,/,-0.2,/,/
CN1C(=O)NC(=O)/C(=C/c2ccc([N+](=O)[O-])o2)C1=O,/,/,/,11.8,/,/
C=CCn1c(O)c(C(CC)=Nc2ccc3c(c2)CCC3)c(=O)[nH]c1=O,3.8,-1.6,7.7,0.7,4.8,5.6
CCN1CCC2(CCNC2)C1 (configuration not stated),-11.2,-0.8,-2.1,1.5,4.9,0.7
CC(C)CCOP(N)(=O)Oc1ccccc1Cl (configuration not stated),29.6,8.3,85.2*,0.6,25.7*,2.3
O=C(O)CCn1cc(C=C2C(=O)NC(=O)NC2=O)c(-c2ccc(Br)cc2)n1,-4.0,0.8,33.2*,11.0,5.7,1.8
COC(=O)C1=C(c2c(C)noc2C)C[C@@H]2CC[C@H]1N2C(=O)NC1CCCCC1,15.3,-1.0,1.6,-0.4,4.2,2.2
Cc1ccc(Sc2ccc(C=C3C(=O)N(C)C(=O)N(C)C3=O)o2)cc1,1.5,7.5,56.9*,7.9,-5.5,-24.4
Cc1ccc(C2=NN(CCC(=O)N3CCC4(CC3)OCCO4)C(=O)CC2)cc1,10.0,1.0,3.8,1.4,-1.3,8.3
O=C(N/N=C/c1c(O)n(C2CCCCC2)c(=S)[nH]c1=O)c1ccccc1O,13.0,14.9,13.4,31.7*,3.3,34.9
Cn1cccc1/C=C1/C(=O)NC(=O)N(Cc2ccc(F)cc2)C1=O,12.2,12.5,28.8*,13.4,22.3,19.6
C=CCn1c(O)c(C(CC)=Nc2ccc(N(C)C)cc2)c(=O)[nH]c1=O,/,/,/,34.2*,/,/
O=C1/C(=C/c2ccc([N+](=O)[O-])cc2)N2CCC1CC2,-7.2,0.9,9.4,7.1,9.1,2.0
Cc1ccc(N2C(=O)NC(=O)/C(=C/C=C/c3ccco3)C2=O)cc1,2.0,3.0,1.6,19.1,-1.2,0.1
Cn1ncnc2c(=O)n(C)c(=O)nc1-2,59.1*,-24.5,51.0*,4.5,74.5*,23.5
O=C(O)CCn1cc(C=C2C(=O)NC(=S)NC2=O)c(-c2cccc(Cl)c2)n1,-3.0,1.0,6.5,1.4,-0.9,-6.2
Cc1ccc(S(=O)(=O)CC(=O)c2cc(C)c(OC(=O)N(C)C)c(C)c2)cc1,-0.4,0.8,3.6,1.1,4.4,-11.1
SMILES,PAFAH2 FP inh,DAGLB inhibitor,PAFAH1B2 FP inh,pPAFAH FP inh,PAFAH1B3 FP inh,HTRA1 inhibitor
CC1(C)C2([N+](=O)[O-])CN3CN(C2)CC1([N+](=O)[O-])C3,-5.4,-2.0,-1.2,-4.5,-0.5,3.6
C/C(=N\NC(N)=O)c1c(O)n(C)c(=O)n(C)c1=O,0.3,-1.3,0.1,-0.1,2.4,-2.6
NP(=O)(OCCCc1ccccc1)Oc1ccccc1Cl (configuration not stated),66.9*,6.7,92.4*,6.1,44.6*,10.8
CCOc1ccc(N2C(=O)/C(=C\c3cccs3)C(=O)NC2=S)cc1,/,/,/,-0.8,/,/
O=C1NC(=O)C(CCc2ccncc2)(CCc2ccncc2)C(=O)N1C1CCCCC1,1.3,3.7,-0.4,5.1,6.5,3.2
O=C(COC(=O)Cc1ccccc1)NNC(=O)c1ccc([N+](=O)[O-])cc1,3.3,1.5,1.1,27.7*,-0.1,2.7
O=C(c1ccc(N2CCCCCC2)c([N+](=O)[O-])c1)N1CCC2(CC1)OCCO2,10.7,2.7,3.6,33.1*,8.7,-0.3
CN1/C(=C\C=C2C(=O)NC(=S)NC2=O)C(C)(C)c2ccccc21,37.9*,-124.1,68.2*,/,-378.1,-1.4
COC(=O)C1=C(c2cccc(OCc3ccccc3)c2)C[C@@H]2CC[C@H]1N2C(=O)NCCCc1ccccc1,-13.1,-7.2,4.2,30.5*,-8.3,-43.2
O=C1NC(=O)N(Cc2ccco2)C(=O)/C1=C/c1cccn1CCOc1ccccc1Cl,28.1,25.4,15.3,26.1*,6.2,-1.4
CCN(CC)c1ccc(N=Cc2c(O)n(-c3ccc(OC)cc3)c(=O)[nH]c2=O)cc1,0.8,6.2,1.1,25.4*,4.7,35.1
CCN(CC)C(=O)c1ccc(NC(=O)c2cccc(S(=O)(=O)N3CCN(Cc4ccccc4)CC3)c2)cc1,0.8,-2.2,-4.4,0.8,4.0,-19.9
O=c1[nH]c(=S)n(C2CC2)c(O)c1/C=N/Nc1ccccc1,10.5,6.9,10.1,8.0,6.5,-3.5
O=C1NC(=S)SC1=Cc1ccc(N(CCCl)CCCl)cc1,9.3,-3.8,28.3*,/,5.8,-7.9
Cc1cc(Cl)ccc1OCCCC(=O)NCc1cccs1,-1.4,-11.7,0.1,-1.1,0.2,-8.7
CC/C(=N\N1CCCCCC1)c1c(O)n(-c2ccccc2C)c(=O)[nH]c1=O,0.9,4.8,1.7,4.6,9.9,-1.1
[N-]=[N+]=CC(=O)OC[C@H](N)C(=O)O,-3.1,0.2,4.5,-3.4,-8.9,5.0
N=C1c2ccccc2CN1c1ccc(F)c([N+](=O)[O-])c1,0.0,-2.4,6.8,-2.1,7.4,-3.9
Cn1c(O)c(C(=Nc2ccccc2)SCc2ccc(Cl)cc2)c(=O)n(C)c1=O,11.6,-1.4,25.8*,3.9,5.5,-0.5
CN1C(=O)NC(=O)/C(=C/c2ccc([N+](=O)[O-])s2)C1=O,29.4,6.8,22.3,25.4*,23.3,13.5
C=C[C@@H]1C[C@@]1(C)[C@@H](NP(=O)(c1ccccc1)c1ccccc1)c1ccccc1,6.4,-8.5,41.2*,5.1,7.5,-23.0
O=C(N/N=C/c1c(O)n(Cc2ccco2)c(=O)[nH]c1=O)c1ccccc1O,34.6*,3.7,14.6,29.6*,8.9,4.0

# High-throughput results deposited in PubChem by The Scripps Research Institute Molecular Screening Center.
